Several values for one entry are separate records, joined by “and”; a condition that tells them apart may be missing. Equal values may be shown once. Records with an inconclusive call do not appear. Activity calls are given as the source filed them. Calls follow the shape of the dose curve; as a rule, active = well fitted curve in the direction sought with a large enough effect; inconclusive = small, poorly fitted or top-dose-only effect, or another doubt; inactive = no such curve, though single readings can be large; an effect the other way counts as inactive or inconclusive.
Key:
[1] = Confirmatory screen GU Rhodamine qHTS for Zika virus inhibitors qHTS (AID 1347157); conditions: purified enzyme assay, Rhodamine110 substrate fluorescence, 15 min; series mostly up to 114 µM; also: nearly all actives have a fitted effect of over 70% in size; also: potency is read from the fitted curve at half-maximal effect
Method in brief: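 A qHTS format was used, with compound concentrations ranging up to 114 microM. Each compound was preincubated with 25 nM NS2B-NS3 protease, and the substrate was then added at 1.5 microM. Curves were fitted with a 4-parameter Hill model.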

[2] = test system: Zika virus NS2B-NS3 protease (unlinked complex); assay: Primary screen GU Rhodamine qHTS for Zika virus inhibitors: Unlinked NS2B-NS3 protease assay (AID 1347159); conditions: Recombinant ZIKV NS2B-NS3 protease, Rhodamine110 substrate fluorescence; series mostly up to 107 µM; also: nearly all actives have a fitted effect of over 60% in size; also: potency is read from the fitted curve at half-maximal effect
Method in brief: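 Noncovalent NS2B hydrophilic domain–NS3 protease domain complex (25 nM) preincubated 15 min at room temperature with compounds (up to 114 microM) in 10 mM Tris-HCl pH 8.0, 0.01% Tween 20; 1.5 microM Rhodamine110 substrate added, fluorescence change over 15 min fitted to Hill equation.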

[3] = test system: Zika virus NS2B-NS3 protease (linked construct); assay: Primary screen NINDS Rhodamine qHTS for Zika virus inhibitors (AID 1347160); conditions: purified NS2B-NS3 protease, Rhodamine110 substrate fluorescence; series mostly up to 57.1 µM; also: nearly all actives have a fitted effect of over 55% in size; also: potency is read from the fitted curve at half-maximal effect
Method in brief: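 Purified linked NS2B-NS3 protease (NS2B hydrophilic domain joined to NS3 protease by flexible linker), 25 nM in 10 mM Tris-HCl pH 8.0, 0.01% Tween 20. Compounds titrated, 15 min preincubation at room temperature; 1.5 microM Rhodamine110 substrate, FITC fluorescence change over 15 min.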

[4] = Confirmatory screen NINDS Rhodamine qHTS for Zika virus inhibitors (AID 1347161); conditions: purified enzyme assay, Rhodamine110 substrate fluorescence, 15 min; series mostly up to 114 µM; also: nearly all actives have a fitted effect of over 60% in size; also: potency is read from the fitted curve at half-maximal effect
Method in brief: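 Rhodamine110-peptide cleavage (1.5 µM substrate) by 25 nM linked NS2B-NS3 enzyme at pH 8.0 (Tris, Tween 20), after 15 min RT preincubation with compounds; 15-min fluorescence change normalized to controls and Hill-fitted.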

Furin (Homo sapiens) = Furin (Homo sapiens) (UniProt P09958); assay: Furin counterscreen qHTS for Zika virus inhibitors (AID 1347149); conditions: furin enzymatic counterscreen, fluorogenic substrate; series mostly up to 114 µM; also: nearly all actives have a fitted effect of over 70% in size; also: potency is read from the fitted curve at half-maximal effect
Chain of Furin (Homo sapiens) (P09958 whole entry, looked up): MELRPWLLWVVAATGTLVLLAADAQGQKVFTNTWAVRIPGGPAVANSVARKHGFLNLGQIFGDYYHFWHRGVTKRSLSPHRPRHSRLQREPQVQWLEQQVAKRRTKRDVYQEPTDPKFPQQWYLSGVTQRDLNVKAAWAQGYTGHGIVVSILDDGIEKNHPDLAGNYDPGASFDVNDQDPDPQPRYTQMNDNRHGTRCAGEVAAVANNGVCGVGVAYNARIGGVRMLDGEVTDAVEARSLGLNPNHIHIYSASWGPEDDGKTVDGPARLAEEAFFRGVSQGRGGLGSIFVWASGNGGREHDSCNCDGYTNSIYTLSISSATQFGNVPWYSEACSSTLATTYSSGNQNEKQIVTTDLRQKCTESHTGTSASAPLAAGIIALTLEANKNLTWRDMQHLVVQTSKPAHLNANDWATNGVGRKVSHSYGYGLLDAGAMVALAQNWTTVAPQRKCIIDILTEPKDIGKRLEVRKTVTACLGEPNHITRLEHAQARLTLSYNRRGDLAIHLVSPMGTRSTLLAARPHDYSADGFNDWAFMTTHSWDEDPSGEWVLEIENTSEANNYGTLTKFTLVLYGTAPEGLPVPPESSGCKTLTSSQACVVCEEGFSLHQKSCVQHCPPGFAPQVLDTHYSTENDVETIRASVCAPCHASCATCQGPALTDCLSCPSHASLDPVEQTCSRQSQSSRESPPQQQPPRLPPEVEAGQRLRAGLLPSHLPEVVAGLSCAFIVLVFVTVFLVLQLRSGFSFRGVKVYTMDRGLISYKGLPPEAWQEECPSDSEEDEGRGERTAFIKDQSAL
Method in brief: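 Fluorogenic cleavage of BOC-RVRR-AMC (2 microM final, Km ~15 µM) was monitored (ex 340, em 450 nm) at 37C after 15 min RT preincubation of 5 nM furin with compounds in HEPES pH 7.0 buffer with CaCl2 and Triton X-100. Percent inhibition was fitted to a 4-parameter Hill curve.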

[5] = test system: Zika virus NS2B-NS3 protease (linked construct); assay: Confirmatory screen NINDS AMC qHTS for Zika virus inhibitors (AID 1347152); conditions: Purified linked NS2B-NS3, AMC substrate fluorescence; series mostly up to 36.9 µM; also: nearly all actives have a fitted effect of over 70% in size; also: potency is read from the fitted curve at half-maximal effect
Method in brief: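 IC50s from 4-parameter Hill fits of percent inhibition, based on AMC fluorescence gain (340/450 nm) over 15 min with 10 microM Bz-Nle-KRR-AMC. Enzyme: 1 nM linked NS2B-NS3 in Tris-HCl pH 8.0; 15-min compound preincubation.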

[6] = test system: Zika virus NS2B-NS3 protease (unlinked complex); assay: Confirmatory screen GU AMC qHTS for Zika virus inhibitors (AID 1347153); conditions: Recombinant NS2B-NS3 protease, AMC substrate fluorescence;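 also: enzyme at 25 nM with substrate at 10 µM below its Km of 18.3 µM; potency is read from the fitted curve at half-maximal effect; nearly all actives have a fitted effect of over 70% in size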
Method in brief: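 Noncovalent NS2B hydrophilic domain/NS3 protease complex (25 nM) in 10 mM Tris-HCl pH 8.0, 0.01% Tween 20 was preincubated 15 min at room temperature with compounds. Then 10 µM AMC substrate (Km 18.3 µM) was added; fluorescence was read over 15 min and fitted to a 4-parameter Hill equation.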

[7] = test system: Zika virus NS2B-NS3 protease (linked construct); assay: 384 well plate NINDS Rhodamine confirmatory qHTS for Zika virus inhibitors (AID 1347164); conditions: rhodamine-110 peptide substrate fluorescence; series mostly up to 100 µM;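 also: fluorescence from protease cleavage of Ac-LKRR-rhodamine 110 substrate; nearly all actives have a fitted effect of over 65% in size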; also: potency is read from the fitted curve at half-maximal effect
Method in brief: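 Fluorescence at 485/538 nm was measured 25 minutes after adding 10 microM Ac-LKRR-Rd substrate, in the dark at room temperature. The protease (5, 30 or 60 nM final) had been preincubated ~15 minutes with compound; aprotinin as control.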

[8] = HepG2 cells viability qHTS for Zika virus inhibitors (AID 1347168); conditions: Zika counter-screen; series mostly up to 45.9 µM
Method in brief: (§1)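 Compounds were tested in concentration series on cells grown in DMEM containing 4% FBS. After 24 to 48 hours, cellular ATP was measured by luminescence with CellTiter Glo.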

[9] = ZIKV-mCherry secondary qHTS for Zika virus inhibitors (AID 1347158); conditions: Vero cells, ZIKV-mCherry infection imaging, 48-72 h; series mostly up to 49.2 µM; also: top concentration of the series differs between compounds
Method in brief: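 Vero cells, 5,000/well, plated overnight at 37 °C, then compound added and infected with recombinant ZIKV-mCherry at MOI 1 for 48-72 h. PFA-fixed, Hoechst nuclear stain, high-content imaging; cells with mCherry intensity above 450 RFU scored infected, reported as percent infection.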

[10] = Vero cells viability qHTS for Zika virus inhibitors (AID 1347167); conditions: cytotoxicity counter-screen (Zika); series mostly up to 45.9 µM
Method in brief: as §1

[11] = test system: Zika virus NS2B-NS3 protease (linked); assay: 384 well plate NINDS AMC confirmatory qHTS for Zika virus inhibitors (AID 1347163); conditions: Recombinant NS2B-NS3 protease, Ac-VKTGKR-AMC fluorescence; series mostly up to 100 µM; also: potency is read from the fitted curve at half-maximal effect; nearly all actives have a fitted effect of over 50% in size
Method in brief: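 Linked protease 5/30/60 nM final; cpds up to 1 mM final, ~15 min preinc. Substrate Ac-VKTGKR-AMC 30 microM final. RT, dark, 25 min; FI ex 355/em 460; normalized to no-enzyme/no-inhibitor ctrls.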

[12] = test system: Zika virus NS2B-NS3 protease; assay: Primary screen GU AMC qHTS for Zika virus inhibitors (AID 1347154); conditions: Zika NS2B-NS3 unlinked protease, AMC fluorogenic substrate; series mostly up to 54.1 µM; also: nearly all actives have a fitted effect of over 70% in size; also: potency is read from the fitted curve at half-maximal effect
Method in brief: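 Fluorogenic AMC-substrate cleavage by noncovalent NS2B-NS3 protease complex (25 nM, pH 8.0 Tris buffer with Tween 20) followed for 15 minutes at room temperature (~20% conversion). Percent inhibition from ex340/em450 signal change, fitted by 4-parameter Hill equation.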

[13] = target: N-terminal Xaa-Pro-Lys N-methyltransferase 1 (Homo sapiens) (UniProt Q9BV86); assay: qHTS Assay for Inhibitors of N-terminal methyltransferase 1 (NTMT1): LOPAC validation of the NTMT1 SAHH-coupled ThioGlo3 Assay (AID 1347143); conditions: recombinant NTMT1, SAHH-coupled ThioGlo3 fluorescence; series mostly up to 114 µM
Chain of N-terminal Xaa-Pro-Lys N-methyltransferase 1 (Homo sapiens) (Q9BV86 whole entry, looked up): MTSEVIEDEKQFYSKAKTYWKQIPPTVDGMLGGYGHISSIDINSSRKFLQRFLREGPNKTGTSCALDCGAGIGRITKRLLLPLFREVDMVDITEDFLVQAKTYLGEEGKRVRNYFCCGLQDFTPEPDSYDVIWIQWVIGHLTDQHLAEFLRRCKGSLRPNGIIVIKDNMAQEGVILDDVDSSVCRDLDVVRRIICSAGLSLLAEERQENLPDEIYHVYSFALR
Method in brief: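 Inhibition of NTMT1 methylation of peptide SPKRIA is followed by converting SAH with SAHH and labelling the released thiol with ThioGlo3. Plates are read at 340/450nm before and 30 min after reagent addition, both at room temperature.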

[14] = target: Lysine-specific demethylase 5B (Homo sapiens) (UniProt Q9UGL1); assay: Optimization screen for KDM5B Histone Demethylases FDH coupled qHTS against the LOPAC library (AID 1347166); conditions: KDM5B demethylation, FDH-coupled NADH fluorescence (FDH is formaldehyde dehydrogenase); series mostly up to 57.5 µM
Chain of Lysine-specific demethylase 5B (Homo sapiens) (Q9UGL1 whole entry, looked up): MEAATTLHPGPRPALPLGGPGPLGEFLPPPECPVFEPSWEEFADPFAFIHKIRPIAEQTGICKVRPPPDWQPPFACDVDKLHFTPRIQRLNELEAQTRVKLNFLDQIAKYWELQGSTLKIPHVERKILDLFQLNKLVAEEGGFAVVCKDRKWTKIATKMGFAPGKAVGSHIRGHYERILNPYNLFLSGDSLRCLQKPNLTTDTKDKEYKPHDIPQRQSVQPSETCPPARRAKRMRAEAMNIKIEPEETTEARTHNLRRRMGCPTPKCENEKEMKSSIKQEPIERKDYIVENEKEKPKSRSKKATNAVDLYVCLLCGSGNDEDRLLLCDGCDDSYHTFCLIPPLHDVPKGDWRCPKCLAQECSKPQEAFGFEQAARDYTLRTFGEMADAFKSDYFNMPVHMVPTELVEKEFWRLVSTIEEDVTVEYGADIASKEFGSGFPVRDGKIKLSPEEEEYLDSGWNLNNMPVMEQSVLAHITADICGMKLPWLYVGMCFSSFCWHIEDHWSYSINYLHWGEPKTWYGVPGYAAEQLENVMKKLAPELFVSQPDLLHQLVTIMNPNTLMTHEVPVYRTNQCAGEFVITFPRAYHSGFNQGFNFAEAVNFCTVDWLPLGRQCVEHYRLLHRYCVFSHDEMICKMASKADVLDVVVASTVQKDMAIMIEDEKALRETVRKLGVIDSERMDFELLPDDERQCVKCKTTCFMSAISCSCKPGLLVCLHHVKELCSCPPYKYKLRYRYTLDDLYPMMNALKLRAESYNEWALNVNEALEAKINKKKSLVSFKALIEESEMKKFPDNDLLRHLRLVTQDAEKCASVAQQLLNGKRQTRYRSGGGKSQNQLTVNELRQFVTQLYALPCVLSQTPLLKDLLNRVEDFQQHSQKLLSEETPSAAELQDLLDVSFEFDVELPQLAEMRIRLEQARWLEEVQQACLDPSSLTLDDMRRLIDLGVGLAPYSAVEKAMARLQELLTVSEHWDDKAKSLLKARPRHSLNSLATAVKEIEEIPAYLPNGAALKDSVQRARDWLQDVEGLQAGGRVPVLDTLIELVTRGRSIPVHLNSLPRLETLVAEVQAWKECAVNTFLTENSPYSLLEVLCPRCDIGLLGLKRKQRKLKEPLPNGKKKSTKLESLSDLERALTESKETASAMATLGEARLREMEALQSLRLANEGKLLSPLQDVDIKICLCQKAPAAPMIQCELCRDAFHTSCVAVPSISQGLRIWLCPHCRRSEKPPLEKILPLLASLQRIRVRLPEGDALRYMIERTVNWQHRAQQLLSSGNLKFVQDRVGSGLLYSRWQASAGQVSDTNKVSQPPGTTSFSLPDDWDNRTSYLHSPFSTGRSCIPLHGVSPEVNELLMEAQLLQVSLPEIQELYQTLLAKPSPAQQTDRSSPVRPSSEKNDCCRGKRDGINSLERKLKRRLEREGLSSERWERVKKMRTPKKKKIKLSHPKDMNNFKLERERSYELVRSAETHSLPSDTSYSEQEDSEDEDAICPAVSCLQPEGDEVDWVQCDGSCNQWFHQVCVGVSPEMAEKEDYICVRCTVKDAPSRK
Method in brief: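 KDM5BDeltaAP (200nM final) preincubated 10 min with compound, then 12.5uM H3K4Me3, 25uM a-ketoglutarate, ascorbate, Fe(II), NAD+ and FDH added; 50mM HEPES pH 7.5, 0.01% Tween-20. NADH fluorescence (340/450 nm) change over 30 min, room temperature.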

Compound: C=C1/C(=C/C=C2\CCC[C@]3(C)[C@@H]([C@H](C)/C=C/[C@@H](C)C(C)C)CC[C@@H]23)C[C@@H](O)C[C@@H]1O
- Potency [1]: 49.4 µM (active)
- Potency [2]: 31.6 µM (active)
- Potency [3]: inactive
- Potency [4]: 49.4 µM (active)

Compound: CCCCCc1ccc(/C=C/C(=O)Nc2cc(Cl)ccc2C(=O)O)cc1
- Potency (Furin (Homo sapiens)): 39.3 µM (active)
- Potency [5]: 8.79 µM (active)
- Potency [6]: 9.87 µM (active)
- Potency [1]: 1.75 µM (active)
- Potency [3]: 2 µM (active)
- Potency [4]: 1.75 µM (active)
- Potency [7]: 22.4 µM (active)
- outcome [8]: inactive

Compound: Cc1cc(C)c2c(c1)C(N(Cc1cc(C(F)(F)F)cc(C(F)(F)F)c1)c1nnn(C)n1)CCCN2CC1CCC(C(=O)O)CC1 (stereo unspecified)
- Potency [5]: 22.1 µM (active)
- Potency [6]: 22.1 µM (active)
- Potency [1]: 8.79 µM (active)
- Potency [9]: inactive
- Potency [2]: 3.16 µM (active)
- Potency [3]: 3.55 µM (active)
- Potency [4]: 4.94 µM (active)
- outcome [10]: inactive
- outcome [8]: inactive

Compound: O=C(O)c1ccc(N2C(=O)/C(=C/c3ccc(-c4ccc([N+](=O)[O-])cc4)o3)C=C2c2ccccc2)cc1
- Potency [5]: 12.4 µM (active)
- Potency [1]: 1.56 µM (active)
- Potency [9]: inactive
- Potency [3]: 1.78 µM (active)
- Potency [4]: 1.75 µM (active)
- Potency [11]: 22.4 µM (active)
- Potency [7]: inactive
- outcome [10]: inactive
- outcome [8]: inactive

Compound: CN(C)CCCn1cc(C2=C(c3c[nH]c4ccccc34)C(=O)NC2=O)c2ccccc21
- Potency [12]: inactive
- Potency [2]: inactive
- Potency [3]: inactive

Compound: NC(=O)C[C@@H](N)C(=O)O
- Potency [12]: inactive

Compound: CC#C[C@@H](CC(=O)O)c1ccc(OCc2ccc(CN3CCC4(C=Cc5ccccc54)CC3)s2)cc1
- Potency (Furin (Homo sapiens)): inactive
- Potency [5]: 35 µM (active)
- Potency [6]: 39.3 µM (active)
- Potency [1]: 2.78 µM (active)
- Potency [9]: inactive
- Potency [2]: 3.16 µM (active)
- Potency [3]: 5.62 µM (active)
- Potency [4]: 3.5 µM (active)
- Potency [11]: 5.01 µM (active)
- outcome [10]: inactive
- outcome [8]: inactive

Compound: CC(O)(C(=O)O)C1CCC2(C)C1CCC1(C)C2CCC2C3(C)CCC(O)C(C)(COC4OC(CO)C(O)C(O)C4O)C3CCC21C (stereo unspecified)
- Potency (Furin (Homo sapiens)): inactive
- Potency [5]: inactive
- Potency [1]: 13.1 µM (active)
- Potency [2]: 7.94 µM (active)
- Potency [4]: 13.1 µM (active)
- Potency [11]: 39.8 µM (active)
- Potency [7]: 12.6 µM (active)
- outcome [10]: inactive
- outcome [8]: inactive

Compound: CC1=C(C(=O)OC2CCCCC2)C(c2ccc([N+](=O)[O-])cc2)C2=C(CC(C)(C)CC2=O)N1 (stereo unspecified)
- Potency [1]: inactive
- Potency [2]: inactive
- Potency [4]: inactive

Compound: O=C(O)c1ccc(S(=O)(=O)N(Cc2ccc(OC(F)(F)F)cc2)c2ncc(C(F)(F)F)cc2Cl)cc1
- Potency [5]: 49.4 µM (active)
- Potency [6]: 44.1 µM (active)
- Potency [1]: 3.93 µM (active)
- Potency [2]: 4.47 µM (active)
- Potency [3]: 4.47 µM (active)
- Potency [4]: 3.93 µM (active)
- Potency [11]: 2.51 µM (active)
- outcome [10]: inactive
- outcome [8]: inactive

Compound: COc1ccc2nccc(C(=O)CC[C@@H]3CCN(CC#Cc4cc(F)cc(F)c4F)C[C@@H]3C(=O)O)c2c1
- Potency [1]: 39.3 µM (active)
- Potency [2]: 25.1 µM (active)
- Potency [3]: inactive
- Potency [4]: 44.1 µM (active)

Compound: C[C@H]1CO[C@@H]2Cn3cc(C(=O)NCc4ccc(F)cc4F)c(=O)c(O)c3C(=O)N12
- Potency [1]: inactive
- Potency [2]: 35.5 µM (active)
- Potency [3]: inactive
- Potency [4]: inactive

Compound: COc1cc2ncc(-c3ccccc3)nc2cc1OC
- Potency [12]: 6.31 µM (active) and 2.38 µM (active)
- Potency [2]: inactive
- Potency [3]: inactive

Compound: CC(C)C[C@H](CO)Nc1nc(S[C@@H](C)c2ccccc2)nc2nc(N)sc12
- Potency [1]: 55.5 µM (active)
- Potency [2]: inactive

Compound: CCCCCCCOc1cc2c(cc1/C(C)=C/c1ccc(C(=O)O)cc1)C(C)(C)CCS2(=O)=O
- Potency (Furin (Homo sapiens)): 55.5 µM (active)
- Potency [5]: 8.79 µM (active)
- Potency [6]: 8.79 µM (active)
- Potency [1]: 1.97 µM (active)
- Potency [2]: 1.78 µM (active)
- Potency [3]: 2.51 µM (active)
- Potency [4]: 1.97 µM (active)
- outcome [10]: inactive
- outcome [8]: inactive

Compound: NCCCC(=O)O
- outcome [13]: inactive
- outcome [14]: inactive

Compound: CNC(=O)c1ccc2c(c1)CCO[C@H]2CCN1CCN(c2ccc(OC)cc2)CC1
- Potency [2]: inactive
- Potency [3]: inactive

Compound: COC1CC/C=C(\C)C(=O)Nc2cc(O)cc(c2)CC(C)CC(OC)C(O)C(C)/C=C(\C)C1OC(N)=O (stereo unspecified)
- Potency [2]: inactive
- Potency [3]: inactive

Compound: C/C=C\NC(=O)C1NC(=O)C(CC(N)=O)NC(=O)C(NC(=O)C(=O)C(C)CC)Cc2ccc(O)c(c2)-c2cccc3c2NC(=O)C3(O)C1O (stereo unspecified)
- Potency [2]: inactive

Compound: Cc1cc(NC(=O)NCCN2CCC(O)(Cc3ccccc3)CC2)c2ccccc2n1
- Potency [2]: inactive
- Potency [3]: inactive

Compound: Nc1c(S(=O)(=O)c2ccccc2)c2nc3ccccc3nc2n1-c1ccc(F)cc1
- Potency [2]: inactive
- Potency [3]: inactive

Compound: Cc1nc2ccc(-n3ncc(C(=O)c4cc5ccccc5[nH]4)c3N)cc2[nH]1
- Potency [2]: inactive
- Potency [3]: inactive
